This passage reports growth inhibition results from PubChem BioAssay (NCI).

Test [1] in a line: NCI Yeast Anticancer Drug Screen. Data for the rad50 strain (AID 155).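 Note: 0% = growth of vehicle-only cultures of the same strain.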 The note with it: S. cerevisiae rad50 strain growth inhibition, hits give high values. The procedure, abridged:
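Vehicle-treated cultures provide the reference for the growth inhibition reported for compound-exposed, repair-deficient yeast.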

Test [2] in a line: NCI Yeast Anticancer Drug Screen. Data for the mec2-1 strain (AID 157). The note with it: S. cerevisiae mec2-1 strain, hits give high values. In a few lines:
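Growth inhibition is read against vehicle-treated controls after compound exposure of the mec2-1 yeast strain, which is defective in DNA damage repair or cell cycle control.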

Test [3] in a line: NCI Yeast Anticancer Drug Screen. Data for the sgs1 mgt1 strain (AID 161).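 Note: 0% = growth of cultures given vehicle only.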 The conditions noted are these: S. cerevisiae sgs1 mgt1 strain, hits give high values. The procedure, abridged:
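Compounds are added to genetically altered yeast, and growth is compared with cultures given vehicle alone to give percent inhibition.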

Test [4] in a line: NCI Yeast Anticancer Drug Screen. Data for the cln2 rad14 strain (AID 165).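 Note: 0% = growth equal to vehicle treated cultures.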 The conditions noted are these: S. cerevisiae cln2 rad14 strain, hits give high values. The procedure, abridged:
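Growth inhibition, relative to vehicle-treated controls, is the read-out. The test organism is a yeast strain with defined genetic alterations, cln2 rad14.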

Test [5] is described as follows: NCI Yeast Anticancer Drug Screen. Data for the bub3 strain (AID 167). The conditions noted are these: S. cerevisiae bub3 mutant strain, hits give high values. In a few lines: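 Mutant yeast screening strain plus compound; vehicle-treated cultures serve as the 0% inhibition reference.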
Test [6] in a line: NCI Yeast Anticancer Drug Screen. Data for the mlh1 rad18 strain (AID 175). The conditions noted are these: S. cerevisiae mlh1 rad18 strain growth inhibition, hits give high values. The procedure, abridged:
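Cells of a genetically altered yeast strain, deficient in DNA damage repair, were treated with compound. Their growth was then compared with that of vehicle-treated cultures to give inhibition.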

The mark [7] stands for this setting: at 5.0 µM (retest, dose inferred, filed as 0.5).
Setting [8] is: at 50.0 µM (retest, dose inferred, filed as 5.0).

Compounds without any hit were thinned out: in the full panel of roughly 79,000, 15% have a hit. Unmarked numbers belong to inactive results. Activity calls are given as the source filed them. Cut-off read from the data, not from the text of the source: active = growth inhibition above about 70%; inactive = the rest.

With `O=[N+]([O-])c1cc[n+]([O-])c2ccccc12`, the growth inhibition in test [1] (setting [7]) was 99% (active); in test [1] (setting [8]), 98% (active); in test [1] (at 50.0 µM), 99.2% (active); in test [2] (setting [7]), 100% (active); in test [2] (setting [8]), 99% (active); in test [2] (at 50.0 µM) it was 53.9%. Also, the growth inhibition in test [3] (setting [7]) was 99% (active); in test [3] (setting [8]) it was 99% (active); in test [3] (at 50.0 µM) it was 54.9%; in test [4] (setting [7]) it was 100% (active); in test [4] (setting [8]), 100% (active); in test [4] (at 50.0 µM), 99.3% (active). For the same molecule, the growth inhibition was 98% (active) in test [5] (setting [7]); 99% (active) in test [5] (setting [8]); 49.5% in test [5] (at 50.0 µM); 99% (active) in test [6] (setting [7]); 99% (active) in test [6] (setting [8]); 98% (active) in test [6] (at 50.0 µM).

As for `Clc1ccccc1C#[C][Hg][C]#Cc1ccccc1Cl`, the growth inhibition in test [1] (setting [7]) is 3%; in test [1] (setting [8]) it was 34%; in test [1] (at 50.0 µM), 0.25%; in test [2] (setting [7]), 3%; in test [2] (setting [8]) it was 94% (active); in test [2] (at 50.0 µM) it was 5.95%. In addition, the growth inhibition in test [3] (setting [7]) was 4%; in test [3] (setting [8]) it was 95% (active); in test [3] (at 50.0 µM), 19.9%; in test [4] (setting [7]) it was 1%; in test [4] (setting [8]), 29%; in test [4] (at 50.0 µM), -4.95%. For the same molecule, the growth inhibition in test [5] (setting [7]) is -3%; in test [5] (setting [8]), 92% (active); in test [5] (at 50.0 µM) it was -9.2%; in test [6] (setting [7]), 5%; in test [6] (setting [8]) it was 76% (active); in test [6] (at 50.0 µM), 19.4%.

As to `CN(C)c1ccc(N=Nc2cccc(C(=O)[O-])c2)cc1.CN(C)c1ccc(N=Nc2cccc(C(=O)[O-])c2)cc1.NC1CCCCC1N.O=[N+]([O-])O.[Pt+4]`, the growth inhibition in test [1] (setting [7]) was 1%; in test [1] (setting [8]), 98% (active); in test [1] (at 50.0 µM), 91% (active); in test [2] (setting [7]), 21%; in test [2] (setting [8]) it was 98% (active); in test [2] (at 50.0 µM) it was 91.7% (active). The growth inhibition was 23% in test [3] (setting [7]); 99% (active) in test [3] (setting [8]); 93.2% (active) in test [3] (at 50.0 µM); 28% in test [4] (setting [7]); 97% (active) in test [4] (setting [8]); 44.1% in test [4] (at 50.0 µM). Besides, the growth inhibition in test [5] (setting [7]) was 45%; in test [5] (setting [8]), 98% (active); in test [5] (at 50.0 µM) it was 81.5% (active); in test [6] (setting [7]), 41%; in test [6] (setting [8]), 97% (active); in test [6] (at 50.0 µM), 92% (active).

As for `COc1ccc([Se][Se]c2ccc(OC)cc2OC)c(OC)c1`, the growth inhibition in test [1] (setting [7]) was 18%; in test [1] (setting [8]) it was 18%; in test [1] (at 50.0 µM), 88.3% (active); in test [2] (setting [7]), 23%; in test [2] (setting [8]), 23%; in test [2] (at 50.0 µM) it was 89.8% (active). The growth inhibition in test [3] (setting [7]) was 18%; in test [3] (setting [8]), 18%; in test [3] (at 50.0 µM), 88.5% (active); in test [4] (setting [7]), 9%; in test [4] (setting [8]) it was 9%; in test [4] (at 50.0 µM), 90% (active). Besides, the growth inhibition in test [5] (setting [7]) was -4%; in test [5] (setting [8]), -4%; in test [5] (at 50.0 µM) it was 89.7% (active); in test [6] (setting [7]) it was 12%; in test [6] (setting [8]) it was 12%; in test [6] (at 50.0 µM), 88.4% (active).

On to `O=C(CCl)Nc1ccc(Cl)cc1`, for which the growth inhibition in test [1] (setting [7]) was 3%; in test [1] (setting [8]) it was 44%; in test [1] (at 50.0 µM) it was 54.6%; in test [2] (setting [7]) it was 1%; in test [2] (setting [8]) it was 29%; in test [2] (at 50.0 µM) it was 59.5%. In addition, the growth inhibition is -2% in test [3] (setting [7]); 44% in test [3] (setting [8]); 67.3% in test [3] (at 50.0 µM); -2% in test [4] (setting [7]); 16% in test [4] (setting [8]); 40.9% in test [4] (at 50.0 µM). Also, the growth inhibition was 1% in test [5] (setting [7]); 40% in test [5] (setting [8]); 51.9% in test [5] (at 50.0 µM); 1% in test [6] (setting [7]); 45% in test [6] (setting [8]); 61.2% in test [6] (at 50.0 µM).

As to `NC(=S)C1=C(N)Oc2c(c(=O)oc3ccccc23)C1c1ccc(Br)cc1` (stereo not given), the growth inhibition in test [1] (setting [7]) was -7%; in test [1] (setting [8]) it was 66%; in test [1] (at 50.0 µM), 20.1%; in test [2] (setting [7]), 10%; in test [2] (setting [8]), 73% (active); in test [2] (at 50.0 µM) it was 53.7%. In addition, the growth inhibition was 10% in test [3] (setting [7]); 76% (active) in test [3] (setting [8]); 57.9% in test [3] (at 50.0 µM); 16% in test [4] (setting [7]); 85% (active) in test [4] (setting [8]); 21.4% in test [4] (at 50.0 µM). Further, the growth inhibition was 7% in test [5] (setting [7]); 90% (active) in test [5] (setting [8]); 62.6% in test [5] (at 50.0 µM); -2% in test [6] (setting [7]); 91% (active) in test [6] (setting [8]); 62.5% in test [6] (at 50.0 µM).

`CCOP(=O)(O)C(Nc1ccc(N=Nc2ccccc2)cc1)c1ccc(C(Nc2ccc(N=Nc3ccccc3)cc2)P(=O)(O)OCC)cc1` (stereo not given): the growth inhibition in test [1] (setting [7]) is -4%; in test [1] (setting [8]), 35%; in test [1] (at 50.0 µM), 54%; in test [2] (setting [7]), -6%; in test [2] (setting [8]), 27%; in test [2] (at 50.0 µM) it was 67.7%. Moreover, the growth inhibition is 3% in test [3] (setting [7]); 37% in test [3] (setting [8]); 86% (active) in test [3] (at 50.0 µM); -8% in test [4] (setting [7]); -6% in test [4] (setting [8]); 41.3% in test [4] (at 50.0 µM). Also, the growth inhibition in test [5] (setting [7]) is -5%; in test [5] (setting [8]), 31%; in test [5] (at 50.0 µM), 57.5%; in test [6] (setting [7]) it was -5%; in test [6] (setting [8]), 31%; in test [6] (at 50.0 µM), 90.1% (active).

In the case of `Cc1cc(C(C)(C)c2ccc(O)c(C)c2)ccc1O`, the growth inhibition in test [1] (setting [7]) was -2%; in test [1] (setting [8]) it was 98% (active); in test [1] (at 50.0 µM), 99.3% (active); in test [2] (setting [7]), -4%; in test [2] (setting [8]) it was 99% (active); in test [2] (at 50.0 µM), 99.4% (active). The growth inhibition in test [3] (setting [7]) was -6%; in test [3] (setting [8]), 98% (active); in test [3] (at 50.0 µM), 99.5% (active); in test [4] (setting [7]), 1%; in test [4] (setting [8]), 98% (active); in test [4] (at 50.0 µM), 97.6% (active). Moreover, the growth inhibition in test [5] (setting [7]) is -1%; in test [5] (setting [8]), 99% (active); in test [5] (at 50.0 µM) it was 99.2% (active); in test [6] (setting [7]), 0%; in test [6] (setting [8]), 99% (active); in test [6] (at 50.0 µM) it was 99.3% (active).

On to `CCCCCCC(=O)[O][Hg][c]1ccccc1`, for which the growth inhibition was 99% (active) in test [1] (setting [7]); 99% (active) in test [1] (setting [8]); 99.3% (active) in test [1] (at 50.0 µM); 100% (active) in test [2] (setting [7]); 100% (active) in test [2] (setting [8]); 99.7% (active) in test [2] (at 50.0 µM). The growth inhibition was 100% (active) in test [3] (setting [7]); 100% (active) in test [3] (setting [8]); 99.7% (active) in test [3] (at 50.0 µM); 99% (active) in test [4] (setting [7]); 99% (active) in test [4] (setting [8]); 99% (active) in test [4] (at 50.0 µM). Moreover, the growth inhibition in test [5] (setting [7]) is 99% (active); in test [5] (setting [8]) it was 99% (active); in test [5] (at 50.0 µM) it was 99.4% (active); in test [6] (setting [7]), 100% (active); in test [6] (setting [8]) it was 99% (active); in test [6] (at 50.0 µM), 99.7% (active).

As to `O=[N+]([O-])c1ccc2c3c(cccc13)CC2`, the growth inhibition was 15% in test [1] (setting [7]); 86% (active) in test [1] (setting [8]); 6.7% in test [1] (at 50.0 µM); 3% in test [2] (setting [7]); 32% in test [2] (setting [8]); 9.15% in test [2] (at 50.0 µM). Also, the growth inhibition in test [3] (setting [7]) was 11%; in test [3] (setting [8]), 84% (active); in test [3] (at 50.0 µM) it was 0.9%; in test [4] (setting [7]), -1%; in test [4] (setting [8]) it was 48%; in test [4] (at 50.0 µM), -4.15%. Further, the growth inhibition in test [5] (setting [7]) was 6%; in test [5] (setting [8]), 54%; in test [5] (at 50.0 µM) it was 19.9%; in test [6] (setting [7]), 25%; in test [6] (setting [8]), 90% (active); in test [6] (at 50.0 µM), 18.4%.
